# Screens: PubChem BioAssay, National Center for Advancing Translational Sciences (NCATS)
# In the library only some 5.7% were active in any assay of this set; here they are far more common.
# KB-3-1 tox = kills parental KB-3-1 adenocarcinoma cells | KB-3-1 viability, CellTiter-Glo ATP luminescence, 72 h | Potency, µM (series often up to 46.1 µM), usual class: cytotoxic | 1.4% of 400,000 active; also: nearly all actives have a fitted effect of over 60% in size
#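 Screening of KB-3-1 cells (DMEM, 10% FBS, phenol-red free) ran from lowest to highest compound concentration; after 72 h at 37 °C viability was read luminescently and curves fitted.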
# HT1080 IDH1KD tx = kills HT-1080 cells with IDH1 knockdown; AID 686971; 2% of 360,000 active; HT-1080 IDH1 knockdown viability, ATP luminescence, 48 h; Potency, µM (series often up to 46.1 µM), inactives show top-dose activity, negative = toxicity, usual class: cytotoxic;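 also: 0% = DMSO wells and -100% = cell-free medium wells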
#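 After a 2 h attachment period, IDH1KD HT-1080 cells took pin-transferred compound for 48 h at 37 °C; ATP-based luminescence after 10 min room-temperature reagent incubation reported viability.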
# HT1080NT lethal = kills 2HG-producing HT-1080-NT fibrosarcoma cells; HT-1080-NT fibrosarcoma viability, CellTiter-Glo ATP luminescence, 48 h; Potency, µM (titrated, usually from 46.1 µM), for the others: at the top dose activity, negative = less viability, most hits filed as cytotoxic; 1.6% of 360,000 active; AID 686970;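 also: NT is the 2HG producing partner of a matched IDH1 knockdown line; 0% = DMSO-treated cells and -100% = media-only wells without cells; nearly all actives have a fitted effect of over 55% in size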
#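 Toxicity toward the 2HG-producing NT line was scored as %Activity, normalised to DMSO and no-cell wells, from CellTiter-Glo luminescence after 48 hours' treatment.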
# KB-V1 cytotox = KB-V1 MDR subline cytotoxicity; KB-V1 MDR cells viability, CellTiter-Glo, 72 h; Potency, µM (top dose mostly 46.1 µM), most hits filed as cytotoxic; 3.4% of 400,000 active; also: nearly all actives have a fitted effect of over 60% in size
#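 Potencies derive from concentration-effect curves fitted to normalized luminescence (CellTiter-Glo) of KB-V1 cells treated for 72 h at 37 degrees C in phenol-red-free DMEM containing 10% FBS.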
# * marks the source's active call; other numbers are inactive results; i = inactive; ? = inconclusive; / = no result shown. Calls follow the shape of the dose curve; as a rule, active = well fitted curve in the direction sought with a large enough effect; inconclusive = small, poorly fitted or top-dose-only effect, or another doubt; inactive = no such curve, though single readings can be large; an effect the other way counts as inactive or inconclusive. Unless noted, % is scaled to controls: 0 for no effect and ±100 for the full control effect; potency is read from the fitted curve at half-maximal effect.
SMILES,KB-3-1 tox,HT1080 IDH1KD tx,HT1080NT lethal,KB-V1 cytotox
CC(C)CCNC(=O)Cn1c(SCc2cccc(F)c2)nc2ccncc21,i,/,/,i
CCOC(=O)C1CCCN(C(=O)c2ccc3c(c2)N(Cc2ccccc2F)C(=O)c2ccccc2S3=O)C1 (stereo unspecified),i,/,/,i
O=S(=O)(c1ccc(Cl)cc1)N1CCC(O)(CN2CCN(Cc3ccccc3)CC2)CC1,i,-9%,-10%,i
O=C1N=C(N2CCC(Cc3ccccc3)CC2)S/C1=C/c1cn[nH]c1-c1ccccc1,i,-10%,0%,23µM*
COc1cccc(NC(=O)N2CCC(C(=O)Nc3ccc(C)cc3C)CC2)c1,i,16%,-3%,15µM*
CN(C)C(CNC(=O)c1cccc(S(=O)(=O)N2CC3(C)CC2CC(C)(C)C3)c1)c1ccco1 (stereo unspecified),i,3%,-1%,i
CCn1nc(C)cc1C(=O)Sc1cccc(Br)c1,i,21µM*,13µM*,i
O=C(NCc1cccnc1)C1c2ccccc2C(=O)N1C1CCCCCCC1 (stereo unspecified),i,-3%,-2%,i
CC1CCN(S(=O)(=O)c2ccc(NC(=O)[C@@H]3CCCN3C(=O)c3cccs3)cc2)CC1,i,7%,8%,21µM*
CC(C)CSc1nnc(-c2ccccc2)c(-c2ccccc2)n1,i,/,/,i
COc1ccc(C(=O)OCc2ccccc2F)cc1S(=O)(=O)N1CCCC1,i,10%,1%,16µM*
CCOC(=O)CN1N=C(/C=C/c2ccc(C(C)C)cc2)CCC1=O,7.3µM*,-11%,-8%,2.3µM*
O=C1COc2ccc(-c3cc(-c4ccccc4)c4c(n3)-c3cc(Cl)ccc3OC4)cc2N1,i,/,/,i
CCC(=O)N1CCc2cc(S(=O)(=O)N(C)c3cccc(C)c3)ccc21,i,/,/,i
CCOc1cc2c(cc1O)C(=NO)CC1C2CCC2(C)C(O)CCC12 (stereo unspecified),i,?,0.29µM*,i
COc1cccc(/C=N/NC(=O)CSc2ccccc2C)c1O,?,26µM*,?,6.5µM*
O=C(CSc1ncc(CO)n1Cc1ccccc1)Nc1ccc(C(F)(F)F)cc1,i,/,/,?
CCOc1ccccc1-c1nc(-c2cc3ccc(C)cc3[nH]c2=O)no1,i,-2%,1%,?
CCCOc1ccc(C(=O)NCC(c2cccs2)N(C)C)cc1OC (stereo unspecified),i,-3%,3%,i
CN(C)CCNc1ccc(CO)c2oc3ccc(O)cc3c(=O)c12,16µM*,21µM*,?,i
Cc1cccc(NC(=O)[C@H](Cc2ccccc2)NC(=O)OCc2ccccc2)c1,i,-3%,-5%,?
Cc1csc2c1c(=O)n(O)c(=O)n2Cc1ccccc1,i,/,/,i
O=C1/C(=C/c2cccnc2)CCC/C1=C\c1cccnc1,?,?,?,3.3µM*
CCC(CC)C(=O)NCc1ccccc1Cl,i,9%,9%,i
CN(C)/C=N/c1ncc(C(=O)c2ccc(-c3ccccc3)cc2)s1,i,-26%,-23%,12µM*
SMILES,KB-3-1 tox,HT1080 IDH1KD tx,HT1080NT lethal,KB-V1 cytotox
Cc1onc(-c2ccccc2)c1C(=O)Nc1sc2c(c1C#N)CCC2,?,?,13µM*,4.6µM*
CCOc1ccc2nc(NC(=O)c3nc(SCc4ccc(C)cc4)ncc3Cl)sc2c1,?,/,/,i
CN1CCN(CCNC(=O)c2ccc3nc(-c4ccc(F)cc4)c(-c4ccc(F)cc4)nc3c2)CC1,i,23µM*,18µM*,i
COc1ccc(CCNC(=O)C(=O)NCC2OCCN2S(=O)(=O)c2ccc(Br)cc2)cc1OC (stereo unspecified),i,-4%,0%,i
COc1ccc(CCn2c(NN)nc3c2c(=O)[nH]c(=O)n3C)cc1,13µM*,?,8.2µM*,?
Oc1cccc(/C=N/N2CCN(C3c4ccccc4-c4ccccc43)CC2)c1,i,23µM*,?,i
COc1ccc(NC(=O)CS(=O)CC(=O)Nc2cc(Cl)ccc2OC)cc1 (stereo unspecified),i,3%,-4%,21µM*
CCn1nc(C)cc1-c1nnc(Sc2ncc([N+](=O)[O-])s2)n1C,?,21µM*,10µM*,i
